# Earlier results, collected in PubChem BioAssay AID977610.
# In all, about 3,600 compounds went through this assay and about 3,600 (100%) were called active. The limit is not given here; nearly all actives have Ki up to about 18000 µM. The set was probably picked from earlier hits. This is one part of the list.
# Assay: PubChem AID 977610
# Settings: PDB protein-ligand complexes, literature Ki
compound,measurement,setting,value
COC(=O)N[C@H](C(=O)N/[N+](=C\c1ccc(C2=CCSC2)cc1)CCC[C@@]1(O)Cc2ccc(cc2)C/C=C\CNC(=O)[C@H](C(C)C)NC1=O)C(C)(C)C,Ki,"protein: HIV-1 protease, PDB entry 4cpu",0.0295 µM (active)
COC(=O)N[C@H](C(=O)N/[N+](=C\c1ccc(-c2ccsc2)cc1)CCC[C@@]1(O)Cc2ccc(cc2)CC/C=C\NC(=O)[C@H](C(C)C)NC1=O)C(C)(C)C,Ki,"protein: HIV-1 protease, PDB entry 4cpw",0.0315 µM (active)
CC(C)CN(C[C@@H](O)[C@H](Cc1ccccc1)N[C@@H](O)O[C@H]1CO[C@H]2OCC[C@H]21)S(=O)(=O)c1ccc(C(=O)O)cc1,Ki,"protein: Protease, PDB entry 4i8w",1.27e-05 µM (active)
CC(C)CN(C[C@@H](O)[C@H](Cc1ccccc1)NC(=O)O[C@H]1CO[C@H]2OCC[C@H]21)S(=O)(=O)c1ccc(C(N)=O)cc1,Ki,"protein: Protease, PDB entry 4i8z",8.9e-06 µM (active)
CCOP(=O)(COc1ccc(C[C@H](NC(=O)O[C@H]2CO[C@H]3OCC[C@H]32)[C@H](O)CN(CC(C)C)S(=O)(=O)c2ccc(OC)cc2)cc1)OCC,Ki,"protein: HIV-1 Protease, PR1 E35EE (VPR1), PDB entry 4m8y",0.00011 µM (active)
same,Ki,"protein: HIV-1 Protease, PR2 (VPR2), PDB entry 4m8x",6.3e-05 µM (active)
NC1NC(=O)c2[nH]cc(CN3C[C@H](CO)[C@@H](O)C3)c2N1 (stereo partly drawn),Ki,"protein: Purine nucleoside phosphorylase (W16Y, W94Y, W178Y, H257W mutation), PDB entry 4eb8",0.000151 µM (active)
NC1N[C@@](c2cccc(-c3cncnc3)c2)(c2ccnc(C(F)F)c2)c2cccc(F)c21 (stereo partly drawn),Ki,"protein: BETA-SECRETASE 1, PDB entry 4b05",0.0261 µM (active)
CCC(CC)O[C@@H]1CC(C(=O)O)=C[C@H](N)[C@H]1NC(C)=O,Ki,"protein: Neuraminidase, PDB entry 4ks1",0.0015 µM (active)
CCC(CC)O[C@@H]1C=C(C(=O)O)C[C@H](NC(N)N)[C@H]1NC(C)=O,Ki,"protein: Neuraminidase, PDB entry 4ks2",0.00046 µM (active)
Cc1onc(-c2ccccc2Cl)c1C(=O)NCC(=O)O,Ki,"protein: AmpC beta-lactamase, PDB entry 4kz5",10000 µM (active)
C[C@@H](O)c1nc2cnc3[nH]ccc3c2n1C1CCC(CC#N)CC1 (stereo partly drawn),Ki,"protein: Tyrosine-protein kinase JAK1, PDB entry 4ivc",0.0001 µM (active)
C[C@@H](O)c1nc2cnc3[nH]ccc3c2n1C1CCC(C#N)CC1 (stereo partly drawn),Ki,"protein: Tyrosine-protein kinase JAK1, PDB entry 4ivb",0.0019 µM (active)
same,Ki,"protein: Tyrosine-protein kinase JAK2, PDB entry 4iva",0.0684 µM (active)
COc1ccc(C2CCCC3N=C(Nc4ccc(N5CCN(C)CC5)cc4)NN32)cc1 (stereo not drawn),Ki,"protein: Tyrosine-protein kinase JAK2, PDB entry 4jia",0.0006 µM (active)
CC(=O)N[C@H]1[C@H]([C@H](O)[C@H](O)CO)O[C@@H](C(=O)O)C[C@@H]1N=C(N)N,Ki,"protein: Neuraminidase from the B-Lyon-CHU-15.216-2011 virus, PDB entry 4cpz",0.0209 µM (active)
CC(=O)N[C@H]1[C@H]([C@H](O)[C@H](O)CO)OC(C(=O)O)C[C@@H]1NC(N)N (stereo partly drawn),Ki,"protein: Human Sialidase Neu2, PDB entry 2f0z",17 µM (active)
CC(=O)N[C@H]1[C@H]([C@H](O)[C@H](O)CO)OC(C(=O)O)C[C@@H]1O (stereo partly drawn),Ki,"protein: Trypanosoma cruzi trans-sialidase, PDB entry 1ms0",1230 µM (active)
same,Ki,"protein: human cytosolic sialidase Neu2, PDB entry 1vcu",140 µM (active)
CCC(CC)(NC(=O)C(C)C)C(=O)N[C@@H](CCCNC(N)N)C(=O)NC1(C(=O)NC(c2ccccc2)c2ccccc2)CCCC1,Ki,"protein: WD repeat-containing protein 5, PDB entry 4gm3",0.001 µM (active)
CCC(CC)(NC(=O)C(C)C)C(=O)N[C@@H](CCCNC(N)N)C(=O)NC1(C(=O)NC(c2ccc(F)cc2)c2ccc(F)cc2)CCCC1,Ki,"protein: WD repeat-containing protein 5, PDB entry 4gm8",0.001 µM (active)
C[C@](COC(=O)CCCCC(=O)O)([C@@H](NCCC=O)C(=O)O)S(=O)O,Ki,"protein: SHV-1 beta-lactamase, PDB entry 4mbf",1.7 µM (active)
C[C@H](C(=O)O)c1ccc2c(c1)[nH]c1ccc(Cl)cc12,Ki,"protein: E. coli sliding clamp, DNA polymerase III subunit beta, PDB entry 4mjr",283 µM (active)
C[C@@H](O[P+](O)(O)O)C(=O)O,Ki,"protein: PHOSPHO-2-DEHYDRO-3-DEOXYHEPTONATE ALDOLASE DAH7PS, PDB entry 4umb",99 µM (active)
C[C@H](O[P+](O)(O)O)C(=O)O,Ki,"protein: PHOSPHO-2-DEHYDRO-3-DEOXYHEPTONATE ALDOLASE DAH7PS, PDB entry 4umc",360 µM (active)
H-SRVPTSII-OH,Ki,"protein: CFTR Associated Ligand (CAL) PDZ domain, PDB entry 4jog",190 µM (active)
H-NSRYPTSII-OH,Ki,"protein: CFTR Associated Ligand (CAL) PDZ domain, PDB entry 4jok",85.3 µM (active)
H-RLPTSII-OH,Ki,"protein: CFTR Associated Ligand (CAL) PDZ domain, PDB entry 4jof",68 µM (active)
H-SRFPTSII-OH,Ki,"protein: CFTR Associated Ligand (CAL) domain, PDB entry 4joj",110 µM (active)
CC(C)(C)NC(=O)[C@@]1(c2c(C(=O)O)[nH]c3cc(Cl)ccc23)N2C(=O)[C@]21c1ccc(OCc2ccc(Cl)cc2)cc1,Ki,"protein: E3 ubiquitin-protein ligase Mdm2, PDB entry 4mdn",0.6 µM (active)
CC(C)(C)NC(=O)[C@@H]1C[C@@H]2CCCC[C@@H]2CN1C[C@@H](O)[C@H](C[C@@H]1C=CCCC1)NC(=O)[C@H](CC(N)=O)NC(=O)C1=CCc2ccccc2N1,Ki,"protein: Protease PRG48T/L89M, PDB entry 4qgi",125 µM (active)
Nc1nc2c(ncn2[C@H]2CCN(C(=O)C[P+](O)(O)O)C2)c(=O)[nH]1,Ki,"protein: Xanthine phosphoribosyltransferase, E. coli XGPRT, PDB entry 4jit",0.23 µM (active)
Nc1nc2c(ncn2CC(COC[P+](O)(O)O)COC[P+](O)(O)O)c(=O)[nH]1,Ki,"protein: hypoxanthine-guanine phosphoribosyltransferase, PDB entry 4ijq",0.03 µM (active)
Nc1nc2c(ncn2[C@H]2CN(C(=O)C[P+](O)(O)O)C[C@H]2O)c(=O)[nH]1,Ki,"protein: Xanthine phosphoribosyltransferase, E. coli XGPRT, PDB entry 4jls",2.2 µM (active)
O=C(O)CC1(CC(=O)N2CCN(C(c3ccccc3)c3ccccc3)CC2)CCCC1,Ki,"protein: Dehydrosqualene synthase, PDB entry 3tfn",0.27 µM (active)
CO[C@H]1CC[C@H](OC)[C@@H](NC(=O)CN2CCN(Cc3ccc4c(c3)OCO4)CC2)C1,Ki,"protein: E. coli beta-Glucuronidase, PDB entry 4jhz",0.957 µM (active)
NCCCC[C@H](NC(=O)Cc1ccc(Cl)c(Cl)c1)C(=O)N[C@@H](CCCCN)C(=O)NCC1CCC(NC(N)N)CC1 (stereo partly drawn),Ki,"protein: SERINE PROTEASE SUBUNIT NS2B, SERINE PROTEASE NS3, PDB entry 2yol",0.13 µM (active)
Cn1nc(N)c2c[n+]([C@@H]3O[C@H](CO[P+](O)(O)O)[C@@H](O)[C@H]3O)c3nc[nH]c1c23,Ki,"protein: Deoxyribonucleoside 5'-monophosphate N-glycosidase (D69N mutation), PDB entry 4fyh",14 µM (active)
N#Cc1cccc(Cn2cc(NC(=O)c3n[nH]c4ccccc34)cn2)c1,Ki,"protein: Tyrosine-protein kinase ITK, PDB entry 4pp9",0.043 µM (active)
CCc1[nH]c2nc(Oc3cncnc3)nc(N3C[C@@H]4C(N)[C@@H]4C3)c2c1Cl (stereo partly drawn),Ki,"protein: DNA gyrase subunit B, PDB entry 4gee",0.001 µM (active)
COc1ccc(OCCN2C[C@H]([C@@H](O)CO)[C@H]3CCC[C@@H](C2=O)N3S(=O)(=O)c2cc(Cl)cc(Cl)c2)cc1OC,Ki,"protein: Peptidyl-prolyl cis-trans isomerase FKBP51, PDB entry 4w9o",0.017 µM (active)
COc1ccc(OCCN2C[C@H]([C@H](O)CO)[C@H]3CCC[C@@H](C2=O)N3S(=O)(=O)c2cc(Cl)cc(Cl)c2)cc1OC,Ki,"protein: Peptidyl-prolyl cis-trans isomerase FKBP51, PDB entry 4w9p",0.016 µM (active)
O=C(O)c1cc2[nH]c3ccccc3c2cc1Cl,Ki,"protein: E. coli sliding clamp, DNA polymerase III subunit beta, PDB entry 4n99",216 µM (active)
Cc1ccc(CSc2nc3c(c(=O)[nH]2)CCC3)cc1,Ki,"protein: Matrix metalloproteinase-13, PDB entry 4l19",0.8 µM (active)
N#C[C@H]1CC(=O)NC(=O)N1[C@@H]1O[C@H](CO[P+](O)(O)O)[C@@H](O)[C@H]1O,Ki,"protein: Mt orotidine 5'-monophosphate decarboxylase (OMPDC) K72A mutant, PDB entry 2zz2",29 µM (active)
O=c1ccn([C@@H]2O[C@H](CO)[C@@H](O)[C@H](O)[C@H]2O)c(=O)[nH]1,Ki,"protein: Glycogen phosphorylase, muscle form, PDB entry 3t3d",12.4 µM (active)
O=c1ccn([C@@H]2O[C@H](CO)[C@@H](O[P+](O)(O)O)[C@H]2O)c(=O)[nH]1,Ki,"protein: bovine seminal ribonuclease, PDB entry 1n3z",63.2 µM (active)
Cc1cc(=O)[nH]c(=O)n1[C@@H]1O[C@H](CO[P+](O)(O)O)[C@@H](O)[C@H]1O,Ki,"protein: Orotidine 5'-phosphate decarboxylase, PDB entry 3wjw",134 µM (active)
O=c1ccn([C@@H]2O[C@H](CO[P+](O)(O)O)[C@@H](O)[C@H]2O)c(=O)[nH]1,Ki,"protein: D312N mutant of human orotidyl-5'-monophosphate decarboxylase, PDB entry 3ex6",220 µM (active)
same,Ki,"protein: Mt orotidine 5'-monophosphate decarboxylase (OMPDC), PDB entry 3g1d",330 µM (active)
same,Ki,"protein: orotidine 5'-monophosphate decarboxylase from P.falciparum, PDB entry 2za3",210 µM (active)
O=c1cnn([C@@H]2O[C@H](CO[P+](O)(O)O)[C@@H](O)[C@H]2O)c(=O)[nH]1,Ki,"protein: Methanothermobacter thermautotrophicus ODCase mutant K42A, PDB entry 1km3",12.4 µM (active)
same,Ki,"protein: orotidine 5'-monophosphate decarboxylase from Saccharomyces cerevisiae (D91N), PDB entry 3gdt",0.064 µM (active)
